A short description of assay [1]: RPL19A-GFP modulators, yeast TOR pathway, confirmation, cell-based, S. cerevisiae, flow cytometry, cherry picks, mother/daughter gates (AID 2270;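 active = GFP response below 50% of the DMSO control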). Particulars: S. cerevisiae RPL19A-GFP strain, 3 h, at 10 µM, stronger effect = lower value, 100 = same GFP as DMSO wells. In general terms: Flow cytometry measures light scatter and fluorescence of single cells or particles in a stream.

Assay [2] is described as follows: LAP4-GFP expression modulators in yeast, confirmation, cell-based, cherry picks, flow cytometry, mother/daughter gates (AID 2271;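 active = GFP response above 150% of the DMSO control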;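 note: ratio of sample to DMSO plate mean so 100% equals DMSO level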). Particulars: S. cerevisiae LAP4-GFP strain, 3 h, at 10 µM, stronger effect = higher value, 100 means same as DMSO control.
Assay [3] is described as follows: modulators of MEP2-GFP levels in yeast, confirmation, S. cerevisiae, flow cytometry GFP, cherry picks (AID 2272;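 active = GFP response above 150% of the DMSO control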;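 note: ratio of well signal to plate DMSO mean so 100% equals DMSO level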). The conditions noted are these: S. cerevisiae MEP2-GFP strain, 3 h, at 10 µM, stronger effect = higher value.
Assay [4] can be described thus: AGP1-GFP expression modulators, hit retest, confirmation, cell-based, flow cytometry, S. cerevisiae, cherry picks (AID 2273).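 Note: median GFP channel fluorescence over the whole cell population gate.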 Particulars: S. cerevisiae AGP1-GFP strain, 3 h, at 10 µM.
Assay [5] in a line: modulators of CIT2-GFP expression in yeast, confirmation, S. cerevisiae, GFP fusion, cherry picks, mother/daughter gates (AID 2274). The conditions noted are these: S. cerevisiae CIT2-GFP strain, flow cytometry, 3 h, at 10 µM, stronger effect = higher value.
The nature of assay [6]: inhibitors of CD8+ T cell-vesicle binding, pilot screen, LFA-1/ICAM-1 modulator project, MLPCN validation set, flow cytometry (AID 2523;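 active = response below a set limit, under 55% cells CD8-positive and vesicle-bound, and CD8 cells' 90th-percentile brightness under 279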;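 for vesicle binding response: mean PE anti-B7-1 fluorescence of CD8+ cells relative to row control; 100% = QL9-loaded vesicles with DMSO vehicle in the same plate row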). Particulars: 2C mouse CD8+ T cells, at 7 µM, stronger effect = lower value; double positive events: measured here: CD8+/vesicle+ event percentage.
The target in assay [7] is Integrin beta-1 (Homo sapiens) + Integrin alpha-4 (Homo sapiens) (UniProt P13612+P05556). Briefly: inhibition of HUTS-21 binding to VLA-4, pilot screen, VLA-4 allosteric modulator project, U937 cells, HUTS-21 mAb, flow cytometry, validation set (AID 2674;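 active = inhibition above 50%, about 3 SD of the validation set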;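 note: antibody binding induced by the VLA-4 ligand LDV present at three times its Kd; 0% = LDV ligand with antibody and no compound and 100% = antibody without LDV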). The conditions noted are these: HUTS-21 LIBS mAb binding, at 6.7 µM, stronger effect = higher value, binding induced by LDV ligand.
Chain of Integrin beta-1 (Homo sapiens) + Integrin alpha-4 (Homo sapiens) (P05556 whole entry, looked up): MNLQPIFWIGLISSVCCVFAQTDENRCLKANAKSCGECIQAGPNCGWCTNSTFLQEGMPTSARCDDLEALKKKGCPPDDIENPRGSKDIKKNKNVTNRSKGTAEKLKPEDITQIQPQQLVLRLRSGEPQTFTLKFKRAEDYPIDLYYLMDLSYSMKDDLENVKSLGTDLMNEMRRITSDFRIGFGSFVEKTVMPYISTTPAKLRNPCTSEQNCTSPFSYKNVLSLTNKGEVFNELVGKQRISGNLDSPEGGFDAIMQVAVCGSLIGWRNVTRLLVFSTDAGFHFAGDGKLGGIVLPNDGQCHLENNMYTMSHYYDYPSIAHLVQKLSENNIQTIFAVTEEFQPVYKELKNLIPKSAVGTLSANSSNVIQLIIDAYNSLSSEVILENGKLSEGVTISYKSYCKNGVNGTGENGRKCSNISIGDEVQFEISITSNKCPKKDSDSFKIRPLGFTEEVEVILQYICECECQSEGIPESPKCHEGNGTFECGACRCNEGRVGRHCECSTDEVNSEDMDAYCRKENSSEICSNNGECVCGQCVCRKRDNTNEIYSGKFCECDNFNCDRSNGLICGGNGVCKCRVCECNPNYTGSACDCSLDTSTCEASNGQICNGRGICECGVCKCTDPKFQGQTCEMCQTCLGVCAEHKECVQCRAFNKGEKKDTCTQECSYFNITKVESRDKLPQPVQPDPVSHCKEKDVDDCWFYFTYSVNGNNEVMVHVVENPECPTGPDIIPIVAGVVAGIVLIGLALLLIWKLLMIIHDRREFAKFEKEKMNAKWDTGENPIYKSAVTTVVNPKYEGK
Chain of Integrin beta-1 (Homo sapiens) + Integrin alpha-4 (Homo sapiens) (P13612 whole entry, looked up): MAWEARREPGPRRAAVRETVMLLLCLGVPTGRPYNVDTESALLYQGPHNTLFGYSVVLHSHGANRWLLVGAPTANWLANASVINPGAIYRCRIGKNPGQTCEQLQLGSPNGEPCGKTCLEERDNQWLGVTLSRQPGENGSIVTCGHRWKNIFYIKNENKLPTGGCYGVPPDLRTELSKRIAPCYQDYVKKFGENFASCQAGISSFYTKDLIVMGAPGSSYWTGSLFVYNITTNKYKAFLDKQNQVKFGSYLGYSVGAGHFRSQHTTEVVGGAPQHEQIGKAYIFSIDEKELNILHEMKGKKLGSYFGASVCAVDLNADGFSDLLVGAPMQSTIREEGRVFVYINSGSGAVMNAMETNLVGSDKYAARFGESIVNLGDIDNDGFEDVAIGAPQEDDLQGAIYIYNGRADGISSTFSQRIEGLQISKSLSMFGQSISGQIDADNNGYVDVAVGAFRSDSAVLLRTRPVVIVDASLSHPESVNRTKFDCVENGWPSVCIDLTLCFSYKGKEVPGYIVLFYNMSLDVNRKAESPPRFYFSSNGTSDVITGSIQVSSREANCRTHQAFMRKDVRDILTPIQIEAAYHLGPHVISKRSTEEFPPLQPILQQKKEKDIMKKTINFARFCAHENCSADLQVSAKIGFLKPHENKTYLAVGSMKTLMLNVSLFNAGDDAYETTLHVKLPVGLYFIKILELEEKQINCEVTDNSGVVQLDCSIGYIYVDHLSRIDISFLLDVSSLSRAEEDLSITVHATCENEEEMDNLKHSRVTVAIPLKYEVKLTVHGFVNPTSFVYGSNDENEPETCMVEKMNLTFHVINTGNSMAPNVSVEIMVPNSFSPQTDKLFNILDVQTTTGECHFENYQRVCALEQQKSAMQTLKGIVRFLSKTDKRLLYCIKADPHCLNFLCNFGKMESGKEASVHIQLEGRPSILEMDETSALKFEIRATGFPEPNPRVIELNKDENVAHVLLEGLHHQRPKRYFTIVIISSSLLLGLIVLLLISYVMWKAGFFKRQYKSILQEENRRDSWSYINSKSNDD

Assay [8] in a line: superoxide lowering in aged yeast cells, pilot screen, validation compound set (AID 2706;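 active = superoxide response below 65% of plate, a cut near 3 SD across the whole screen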;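 note: yeast exposed to compound for one week at 30 degrees C before staining; 100% = mean of all compound wells on the same plate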). The conditions noted are these: S. cerevisiae aging, superoxide DHE fluorescence; at 10 µM, stronger effect = lower value.
Assay [9] has as its target Beta-adrenergic receptor kinase 1 (Homo sapiens) (UniProt P25098). Briefly: GRK2 binders displacing RNA aptamer, biochemical, validation, human GRK2, bead flow cytometry (AID 488806;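 active = aptamer binding inhibition above 30%, about 3 SD of noise from non-fluorescent compounds; inactive = inhibition at or below 30%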). The conditions noted are these: bead-bound GRK2, FAM-aptamer displacement, at 10 µM, stronger effect = higher value.
Assay [10] addresses Beta-2 adrenergic receptor (Homo sapiens) (UniProt P07550). As to the kind of experiment: beta2AR agonists driving receptor internalization, pilot screen, cell-based, FAP fluorogen, flow cytometry, validation set (AID 504459;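 active = percent response above 42, roughly 3 SD of non-fluorescent test compounds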;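 note: agonist-driven loss of surface beta2AR via internalization measured by FAP dye flow cytometry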). The conditions noted are these: Am2.2-beta2AR cells, FAP surface receptor flow cytometry; at 10 µM; stronger effect = higher value.
Assay [11] concerns the target AP-2 complex subunit beta (Homo sapiens) (UniProt P63010). As to the kind of experiment: inhibitors of arrestin peptide binding to AP2, pilot screen, biochemical, validation set, GST-AP2 beads, flow cytometry (AID 504541;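 active = inhibition above 54%, about 3 SD of non-fluorescent compounds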;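 note: AP2 carries R879A mutation and is captured from E. coli lysate; bead-bound FITC arrestin peptide fluorescence measuring arrestin peptide binding to AP2; 0% = DMSO wells and 100% = excess unlabeled arrestin peptide control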). Particulars: FITC arrestin peptide, at 10 µM, stronger effect = higher value, AP2 beta2 appendage fragment, R879A mutant.
A short description of assay [12]: yeast V-ATPase proton transport modulators, S. cerevisiae, pHLuorin, HTS validation (AID 504600; in the data active = response above about 15%;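 note: plate controls were DMSO for no effect and reference compound for full effect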). Particulars: S. cerevisiae pHLuorin cytosolic pH, at 10 µM, stronger effect = higher value.
Assay [13] concerns anti-desmoglein-3 scFv antibody binding to human DSG3. Briefly: inhibitors of anti-DSG3 scFv binding to DSG3, pilot screen, biochemical, validation compound set, bead-based, flow cytometry (AID 588368;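 active = binding below the plate cutoff, the plate median minus 3 SD, with a reading above zero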;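 note: signal is the median channel fluorescence of bead-bound GFP antibody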). Particulars: Protein G beads, DSG3-Fc, scFv-GFP binding, at 10 µM, stronger effect = lower value.
Assay [14] can be described thus: inhibitors of fungal efflux pumps CDR1, CDR2, MDR1, pilot screen, validation compound set, multiplex, phenotypic (AID 588506;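 active = efflux inhibition above 0.42, the validation set average plus 4 SD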;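 note: Nile Red retained in cells so higher fluorescence means more efflux inhibition; 0 = negative control wells and 1 = enniatin B 25 µM full block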). The conditions noted are these: S. cerevisiae pump-expressing triplex, Nile Red efflux flow cytometry; at 10 µM; stronger effect = higher value; the pumps come from Candida albicans.
Assay [15] deals with ATP-binding cassette sub-family B member 6 (Homo sapiens) (UniProt Q9NP58). As to the kind of experiment: ABCB6 transporter inhibitors, pilot screen, K562-ABCB6 cells, flow cytometry, validation set (AID 588550;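 active = inhibition above the screen-wide mean plus 3 SD, about 51%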;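 note: 0% = DMSO wells and 100% = benzethonium chloride 70 µM positive control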). The conditions noted are these: K562-ABCB6 porphyrin accumulation, 1 h, at 10 µM, stronger effect = higher value.
Chain of ATP-binding cassette sub-family B member 6 (Homo sapiens) (Q9NP58 whole entry, looked up): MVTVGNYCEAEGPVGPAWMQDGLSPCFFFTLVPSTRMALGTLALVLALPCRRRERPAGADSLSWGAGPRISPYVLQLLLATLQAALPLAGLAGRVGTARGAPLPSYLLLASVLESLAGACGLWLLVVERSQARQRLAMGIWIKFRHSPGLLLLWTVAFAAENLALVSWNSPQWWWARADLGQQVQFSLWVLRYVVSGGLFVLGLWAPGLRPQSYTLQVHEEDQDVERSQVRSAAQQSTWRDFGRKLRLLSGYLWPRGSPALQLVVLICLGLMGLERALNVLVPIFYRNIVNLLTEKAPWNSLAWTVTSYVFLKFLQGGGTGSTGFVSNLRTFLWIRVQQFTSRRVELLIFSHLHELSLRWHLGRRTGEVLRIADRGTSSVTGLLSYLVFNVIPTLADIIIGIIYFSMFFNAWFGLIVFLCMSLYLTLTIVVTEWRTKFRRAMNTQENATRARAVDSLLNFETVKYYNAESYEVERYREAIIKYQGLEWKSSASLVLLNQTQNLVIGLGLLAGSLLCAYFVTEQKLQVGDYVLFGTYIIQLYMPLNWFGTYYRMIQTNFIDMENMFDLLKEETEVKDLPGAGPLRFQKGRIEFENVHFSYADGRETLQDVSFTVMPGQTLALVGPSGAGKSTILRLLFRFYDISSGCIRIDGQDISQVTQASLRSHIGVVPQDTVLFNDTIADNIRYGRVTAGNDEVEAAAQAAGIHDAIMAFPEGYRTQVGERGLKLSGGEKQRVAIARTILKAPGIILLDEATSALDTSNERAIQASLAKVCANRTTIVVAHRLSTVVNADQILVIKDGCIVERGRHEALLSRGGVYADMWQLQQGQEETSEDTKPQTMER
Assay [16] is described as follows: promoters of myeloid differentiation in arrested cells, primary screen, cell-based, GFP/MAC1 double positive, flow cytometry, validation set (AID 588685;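 active = differentiation response of at least 50%, scaled between solvent and reference control, from cells with both markers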;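 note: compound exposure lasts four days before antibody staining and flow analysis; 0% = DMSO wells and 100% = 5 µM fulvestrant positive control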). Particulars: ER-HoxA9 marrow cells, stronger effect = higher value, normalized: vehicle 0, fulvestrant 100.
The mark [17] stands for this setting: measured here: daughter cell gate.
[18] abbreviates: measured here: mother cell gate.

Calls of active or inactive are those of the source.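 Rule for the calls, unless noted: active = GFP response above 150% of the DMSO level; inconclusive = fewer than 70 events counted for a yeast strain; inactive = the rest.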

Chain of AP-2 complex subunit beta (Homo sapiens) (P63010 whole entry, looked up, the tested form may be a part, one chain of several): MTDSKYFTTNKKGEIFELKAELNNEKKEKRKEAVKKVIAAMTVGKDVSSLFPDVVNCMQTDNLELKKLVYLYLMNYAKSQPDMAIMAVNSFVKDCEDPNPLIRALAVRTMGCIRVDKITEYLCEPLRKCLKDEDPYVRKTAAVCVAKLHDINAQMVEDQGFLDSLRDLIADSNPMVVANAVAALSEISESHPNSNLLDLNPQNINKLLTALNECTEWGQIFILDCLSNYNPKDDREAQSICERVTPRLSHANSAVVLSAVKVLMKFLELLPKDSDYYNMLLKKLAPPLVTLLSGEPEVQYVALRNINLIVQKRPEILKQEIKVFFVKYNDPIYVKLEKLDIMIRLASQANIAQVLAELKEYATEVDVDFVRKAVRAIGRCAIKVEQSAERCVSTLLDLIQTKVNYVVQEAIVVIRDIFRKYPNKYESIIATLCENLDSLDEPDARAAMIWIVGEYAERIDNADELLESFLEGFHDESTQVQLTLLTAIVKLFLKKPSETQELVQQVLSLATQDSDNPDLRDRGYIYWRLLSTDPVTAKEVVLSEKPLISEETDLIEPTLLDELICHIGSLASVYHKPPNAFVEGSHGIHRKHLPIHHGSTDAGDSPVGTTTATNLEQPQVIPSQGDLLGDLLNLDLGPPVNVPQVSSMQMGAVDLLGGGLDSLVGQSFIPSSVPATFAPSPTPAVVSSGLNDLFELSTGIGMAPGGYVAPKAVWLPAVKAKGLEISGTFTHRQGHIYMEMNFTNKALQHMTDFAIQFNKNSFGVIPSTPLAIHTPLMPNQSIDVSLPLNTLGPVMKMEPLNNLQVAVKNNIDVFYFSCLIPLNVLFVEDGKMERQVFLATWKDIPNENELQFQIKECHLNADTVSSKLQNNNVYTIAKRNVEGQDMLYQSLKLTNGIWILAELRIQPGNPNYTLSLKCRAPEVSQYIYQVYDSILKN
Chain of Beta-2 adrenergic receptor (Homo sapiens) (P07550 whole entry, looked up): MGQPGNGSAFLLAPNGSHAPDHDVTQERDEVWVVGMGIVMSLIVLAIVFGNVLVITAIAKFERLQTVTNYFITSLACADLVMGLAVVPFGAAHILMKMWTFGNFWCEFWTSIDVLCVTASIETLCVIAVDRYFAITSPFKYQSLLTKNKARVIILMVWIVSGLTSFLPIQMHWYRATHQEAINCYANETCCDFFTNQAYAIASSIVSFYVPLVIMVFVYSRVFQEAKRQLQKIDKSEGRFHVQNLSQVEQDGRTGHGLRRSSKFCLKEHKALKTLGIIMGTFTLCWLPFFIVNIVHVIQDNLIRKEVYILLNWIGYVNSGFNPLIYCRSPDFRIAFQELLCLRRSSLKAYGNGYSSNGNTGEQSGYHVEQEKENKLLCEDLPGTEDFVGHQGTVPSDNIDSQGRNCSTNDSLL
Chain of Beta-adrenergic receptor kinase 1 (Homo sapiens) (P25098 whole entry, looked up): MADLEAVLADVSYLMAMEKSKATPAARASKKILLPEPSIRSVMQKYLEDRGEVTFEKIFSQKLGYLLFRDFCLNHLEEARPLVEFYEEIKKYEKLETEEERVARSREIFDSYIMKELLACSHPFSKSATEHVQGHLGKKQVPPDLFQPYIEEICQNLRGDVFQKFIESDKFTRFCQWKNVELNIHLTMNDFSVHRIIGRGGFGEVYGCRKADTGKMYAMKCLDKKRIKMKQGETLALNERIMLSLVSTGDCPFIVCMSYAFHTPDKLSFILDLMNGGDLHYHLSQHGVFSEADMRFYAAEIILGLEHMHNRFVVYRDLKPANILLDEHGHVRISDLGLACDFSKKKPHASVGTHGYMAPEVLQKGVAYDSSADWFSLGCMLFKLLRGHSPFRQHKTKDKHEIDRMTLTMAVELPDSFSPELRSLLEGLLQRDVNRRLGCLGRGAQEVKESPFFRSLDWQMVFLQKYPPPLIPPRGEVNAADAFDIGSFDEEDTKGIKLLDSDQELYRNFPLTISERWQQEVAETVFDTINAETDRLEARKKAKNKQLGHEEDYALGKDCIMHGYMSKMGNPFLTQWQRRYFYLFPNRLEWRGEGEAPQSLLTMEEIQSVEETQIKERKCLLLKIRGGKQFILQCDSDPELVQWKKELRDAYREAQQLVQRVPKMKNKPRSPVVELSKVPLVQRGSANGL

With `CCN(CC)CCCN(C(=O)c1cccs1)c1nc(-c2ccc(OC)cc2)cs1`, the results for the GFP response vs DMSO in assay [1] and in assay [3] were 104% (inactive) and 109% (inactive), respectively. For the same compound, the GFP response relative to DMSO in assay [2] was 98.7% (inactive). For the same compound, the GFP response, % of DMSO in assay [4] was 98% (inactive); in assay [5], 107% (inactive); in [5] (setting [17]) it was 101%; in [5] (setting [18]), 101%.

For `COc1cc2c(cc1OC)C1(CCCCC1)CN(C)C2`, in assay [6], the double positive events stood at 57.3%. The vesicle binding response in [6] is 258% (inactive). The inhibition (as a rule, the change of the read-out against control, counted positive when it falls) in assay [7] was 16% (inactive); in assay [11], 4.18% (inactive); in [15] it was -22% (inactive). In addition, the superoxide response (% of plate) in assay [8] is 103% (inactive). Further, the aptamer binding inhibition in assay [9] was 5% (inactive). Also, the response in assay [10] is 5.44% (inactive); in assay [12] it was 1.68% (inactive). Moreover, the binding (% of control) in assay [13] was 89% (inactive). In addition, in assay [14], the efflux inhibition (fraction of control) is 0.12 (inactive). For the same compound, the differentiation response in assay [16] is 4% (inactive).

`Fc1cccc(Cc2noc(CN3CCN(c4cnccn4)CC3)n2)c1` showed a double positive events in [6] of 56.6%. Besides, the vesicle binding response in assay [6] is 45.8% (inactive). The values for the inhibition in assay [7], in assay [11] and in assay [15] were -3.57% (inactive), 56.4% (active) and 0% (inactive), respectively. Besides, the superoxide response (% of plate) in assay [8] was 108% (inactive). The aptamer binding inhibition in assay [9] is -1% (inactive). For the same compound, the response in [10] was -4.45% (inactive); in assay [12] it was -3.37% (inactive). Also, the binding (% of control) in assay [13] is 97.4% (inactive). Further, the efflux inhibition (fraction of control) in [14] is 0.11 (inactive). Besides, the differentiation response in assay [16] is 41.3% (inactive).

Turning to `O=C(NOC(=O)c1ccccc1)c1ccccc1`, the GFP response vs DMSO is 108% (inactive) in assay [1] and 130% (inactive) in assay [3]. Besides, in assay [2], the GFP response relative to DMSO is 118% (inactive). The GFP response, % of DMSO in assay [4] is 88.2% (inactive); in assay [5], 113% (inactive); in [5] (setting [17]) it was 103%; in assay [5] (setting [18]) it was 96.6%.

`CC(OC(=O)c1cccs1)C(=O)Nc1nc(-c2ccccc2)cs1` (centres undefined): the GFP response vs DMSO in assay [1] was 98.7% (inactive); in [3], 99.5% (inactive). Also, the GFP response relative to DMSO in assay [2] was 94.2% (inactive). Moreover, the GFP response, % of DMSO in [4] was 94.9% (inactive); in [5], 101% (inactive).

Compound `Cc1ccc2c(c1)C(O)(CC(=O)/C=C/C=C/c1ccccc1)C(=O)N2` (centres undefined) came in with a double positive events in assay [6] of 63.9%. Besides, in assay [6], the vesicle binding response was 759% (inactive). In addition, the inhibition in assay [7] was -4.6% (inactive); in assay [11], 4.01% (inactive); in assay [15], -7% (inactive). Further, the superoxide response (% of plate) in [8] was 111% (inactive). The aptamer binding inhibition in assay [9] is 2% (inactive). Further, the response is -0.9% (inactive) in [10] and -1.15% (inactive) in assay [12]. The binding (% of control) in [13] is 99% (inactive). Also, in assay [14], the efflux inhibition (fraction of control) is -0.26 (inactive). Also, in assay [16], the differentiation response is 2.2% (inactive).

In the case of `NC(N)=NC(=O)c1nc(Cl)c(N)nc1N`, the double positive events in assay [6] worked out at 62.4%. Besides, the vesicle binding response in assay [6] is 206% (inactive). Moreover, the values for the inhibition in assay [7], in assay [11] and in [15] were 7.4% (inactive), -4.43% (inactive) and -2% (inactive), respectively. For the same compound, the superoxide response (% of plate) in [8] is 87% (inactive). Moreover, in assay [9], the aptamer binding inhibition is 0% (inactive). Besides, the figures for the response in assay [10] and in assay [12] were -22.4% (inactive) and -1.82% (inactive), respectively. In addition, in [13], the binding (% of control) was 104% (inactive). In addition, in [14], the efflux inhibition (fraction of control) is -0.04 (inactive). For the same compound, the differentiation response in [16] is -3.02% (inactive).

`CCCCNC(=O)c1cc2c(=O)n3cccc(C)c3nc2n(Cc2ccncc2)c1=N`: the GFP response vs DMSO in assay [1] is 97.2% (inactive); in assay [3] it was 102% (inactive). Moreover, the GFP response relative to DMSO in assay [2] is 96.5% (inactive). Also, the GFP response, % of DMSO in assay [4] was 102% (inactive); in assay [5] it was 104% (inactive); in [5] (setting [17]), 96.4%; in assay [5] (setting [18]) it was 95.6%.

The values are drawn from PubChem BioAssay.
